Laboratory results: PubChem BioAssay (NCI)
“And” between values parts separate entries of the source, which are not always exact repeats. Identical values can stand only once. About 83,000 compounds went through this panel and 20% of them were active in at least one assay; those are over-represented in the sample as a whole.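 How to read the values: 0–100, growth inhibition (40 = 60% inhibited); 0, no net growth; -100 to 0, cell death (-40 = 40% of starting cells died; -100 = all dead).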 The source made the active and inactive calls. Rule for the calls: active = growth percent below 10; inactive = the rest.

Assays:
Test in all cases: NCI-60 one-dose screen, 48 h (100 = growth as untreated, 0 = no growth, -100 = all killed)
[1] = system: NCI-H23 lung
[2] = system: NCI-H226 lung
[3] = system: NCI-H322M lung
[4] = system: HOP-62 NSCLC
[5] = system: NCI-H460 lung
[6] = system: HOP-92 NSCLC
[7] = system: NCI-H522 lung
[8] = system: A549/ATCC NSCLC
[9] = system: 786-0 renal
[10] = system: COLO 205 colon; conditions: 10 µM
[11] = system: DU-145 prostate
[12] = system: K-562 leukemia
[13] = system: MALME-3M melanoma
[14] = system: MDA-MB-231 breast
[15] = system: RXF 393 renal
[16] = system: SF-268 CNS
[17] = system: SF-539 CNS
[18] = system: UACC-257 melanoma
[19] = system: M14 melanoma
[20] = system: SF-295 CNS

Measured: growth

Nc1nc(N)c2cc(Sc3ccc4ccccc4c3)ccc2n1
inactive: [1]; 10 µM 43.1% | [2]; 10 µM 57.7% | [3]; 10 µM 48% | [4]; 10 µM 65% | [5]; 10 µM 16.1% | [6]; 10 µM 30.3% | [7]; 10 µM 31.4% | [8]; 10 µM 15.2% | [9]; 10 µM 23% | [11]; 10 µM 30.5% | [13]; 10 µM 53% | [14]; 10 µM 40.2% | [15]; 10 µM 52.7% | [16]; 10 µM 42.1% | [17]; 10 µM 33.2% | [18]; 10 µM 32.9% | [19]; 10 µM unless noted 16.4%
active: [10] -71.6% | [12]; 10 µM -3.38%

CC(=O)O[C@H]1C(=O)[C@@]2(C)[C@H]([C@H](OC(=O)c3ccccc3)[C@]3(O)C[C@H](OC(=O)[C@H](O)[C@@H](NC(=O)c4ccccc4)c4ccccc4)C(C)=C1C3(C)C)[C@]1(OC(C)=O)CO[C@@H]1C[C@@H]2O
28.9% (inactive) and -25.2% (active): [15]; 10 µM
30.7% (inactive) and 6.92% (active): [4]; 10 µM
inactive: [1]; 0.01 µM 24.1% | [1]; 2.5 µM 23.2% | [1]; 5 µM 30.5% | [1]; 10 µM 40.3% and 34.8% | [2]; 0.01 µM 67.6% | [2]; 2.5 µM 27.4% | [2]; 5 µM 32.1% | [2]; 10 µM 77.4% and 31% | [3]; 0.01 µM 53.8% | [3]; 2.5 µM 30.7% | [3]; 5 µM 30.1% | [3]; 10 µM 21.2% and 30.1% | [4]; 0.01 µM 48.2% | [4]; 2.5 µM 12.5% | [4]; 5 µM 15.4% | [5]; 0.01 µM 13.8% | [6]; 0.01 µM 53.2% | [6]; 2.5 µM 32.9% | [6]; 5 µM 42.7% | [6]; 10 µM 37.4% | [7]; 0.01 µM 22.1% | [8]; 0.01 µM 31.4% | [8]; 2.5 µM 18.5% | [8]; 5 µM 21.2% | [8]; 10 µM 47.3% and 29.9% | [9]; 0.01 µM 51.7% | [9]; 2.5 µM 17.7% | [9]; 5 µM 31% | [9]; 10 µM 42.2% and 42.3% | [12]; 0.01 µM 10.7% | [13]; 0.01 µM 52.3% | [13]; 2.5 µM 51.7% | [13]; 5 µM 61.6% | [13]; 10 µM 52.5% and 62.6% | [14]; 0.01 µM 49.4% | [16]; 0.01 µM 42.1% | [16]; 2.5 µM 27.2% | [16]; 5 µM 29.5% | [16]; 10 µM 37.1% and 36.3% | [20]; 0.01 µM 55.9% | [18]; 0.01 µM 14.6% | [18]; 2.5 µM 48.7% | [18]; 5 µM 59.6% | [18]; 10 µM 26.9% and 65% | [19]; 5 µM 19.5% | [19]; 10 µM 24.9% and 24.5%
29.1% (inactive) and 5.06% (active): [14]; 10 µM
-16.2% (active) and 11.8% (inactive): [7]; 10 µM
active: [5]; 2.5 µM 3.32% | [5]; 5 µM 4.65% | [5]; 10 µM 8.92% and 6.58% | [7]; 2.5 µM -12.4% | [7]; 5 µM 1.57% | [11]; 0.01 µM -35.7% | [11]; 2.5 µM -5.74% | [11]; 5 µM -7.54% | [11]; 10 µM -49.5% and -4.6% | [12]; 2.5 µM 5.83% | [12]; 5 µM 6.14% | [12]; 10 µM -6.92% and 5.96% | [14]; 2.5 µM -6.11% | [14]; 5 µM 2.87% | [15]; 0.01 µM 1.22% | [15]; 2.5 µM -29.4% | [15]; 5 µM -25.8% | [20]; 2.5 µM 2.61% | [20]; 5 µM 3.25% | [20]; 10 µM 9.92% and 1.83% | [17]; 0.01 µM -15.1% | [17]; 2.5 µM -28.7% | [17]; 5 µM -33.8% | [17]; 10 µM -14.3% and -16.1% | [19]; 2.5 µM -1.65%

S=P(N1CC1)(N1CC1)N1CC1
active: [11]; 100 µM -0.811% | [17]; 100 µM -8.76%
inactive: [1]; 10 µM 100% and 73.4% | [1]; 100 µM 33% | [2]; 10 µM 102% and 80.4% | [2]; 100 µM 62.4% | [3]; 10 µM 102% and 98.2% | [3]; 100 µM 89.4% | [4]; 10 µM 109% and 36.8% | [4]; 100 µM 47.9% | [5]; 10 µM 116% and 40.2% | [5]; 100 µM 26.3% | [6]; 10 µM 99.9% | [6]; 100 µM 36.1% | [7]; 10 µM 104% and 82.9% | [7]; 100 µM 59.5% | [8]; 10 µM 103% and 69.9% | [8]; 100 µM 52.2% | [9]; 10 µM 100% and 83.6% | [9]; 100 µM 21.6% | [11]; 10 µM 121% and 71.9% | [12]; 10 µM 109% and 53.2% | [12]; 100 µM 43.4% | [13]; 10 µM 98.1% and 97.8% | [13]; 100 µM 82% | [14]; 10 µM 100% and 103% | [14]; 100 µM 101% | [15]; 10 µM 120% and 86% | [15]; 100 µM 14.4% | [16]; 10 µM 124% and 83.6% | [16]; 100 µM 36.5% | [20]; 10 µM 104% and 81.7% | [20]; 100 µM 14.3% | [17]; 10 µM 113% and 94.6% | [18]; 10 µM 107% and 87.7% | [18]; 100 µM 37.2% | [19]; 10 µM unless noted 96.2% and 60.4%

Cn1c2nc3ccccc3c-2nc2ccccc21
inactive: [1]; 10 µM 94.1% and 91.3% | [2]; 10 µM 104% | [3]; 10 µM 99.7% and 88.7% | [4]; 10 µM 80.5% and 85.1% | [5]; 10 µM 86.9% and 86.5% | [6]; 10 µM 77.6% and 79.1% | [7]; 10 µM 102% and 87.8% | [8]; 10 µM 96.1% and 86.3% | [9]; 10 µM 96.6% and 94.4% | [11]; 10 µM 94.4% and 95.7% | [12]; 10 µM 121% and 94.7% | [13]; 10 µM 116% and 115% | [14]; 10 µM 79.9% and 83.8% | [15]; 10 µM 91% and 90.7% | [16]; 10 µM 97% and 97.7% | [20]; 10 µM 96.8% and 107% | [17]; 10 µM 92.2% and 77.2% | [18]; 10 µM 108% and 94.5% | [19]; 10 µM unless noted 108% and 100%
